From PubChem BioAssay
A selection: hits, their analogues and other compounds. The true share with any hit is near 19%.
uPA generation: qHTS for Inhibitors of Cell Surface uPA Generation. cell surface uPA generation assay, qHTS. Potency, µM (doses to about 38.3 µM), for the others: top-dose activity change, negative = inhibition, usual class: inhibitors. actives 0.31% (n = 330,000). AID 540303, 2011; active = well fitted inhibition curve with a large enough effect; inconclusive = small, poorly fitted or top-dose-only effect; inactive = no such curve, though single readings can be large or run the other way; tested in mouse RAW 264.7 cells; note: potency is the fitted concentration of half-maximal effect; nearly all actives have a fitted effect of over 55% in size
DT40 TDP1 no CPT: qHTS for Inhibitors of human tyrosyl-DNA phosphodiesterase 1 (TDP1): qHTS in cells in absence of CPT; DT40 Tdp1-/- hTDP1 cells, no CPT, ATP luminescence, 48 h; actives 15% (n = 420,000); Potency, µM (highest dose often 46.2 µM), for the others: at the highest dose activity change, negative = growth inhibition, hits mostly inhibitors; note: potency is the fitted concentration of half-maximal effect; nearly all actives have a fitted effect of over 55% in size
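A cellular qHTS used chicken DT40 cells lacking endogenous Tdp1 but carrying stably transfected human TDP1. Compounds were applied without camptothecin, and cell growth kinetics were judged by ATP-dependent luminescence after ≥48 hr.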
DT40 TDP1 CPT: qHTS for Inhibitors of human tyrosyl-DNA phosphodiesterase 1 (TDP1): qHTS in cells in presence of CPT; Potency, µM (doses to about 46.2 µM), for the others: top-dose activity change, negative = growth inhibition, usual class: inhibitors; actives 12% (n = 420,000); chicken DT40 Tdp1-/-;hTDP1 cells + 20 nM CPT, ATP luminescence, 48 h; AID 686979, 2013; note: potency is the fitted concentration of half-maximal effect; nearly all actives have a fitted effect of over 55% in size
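Chicken DT40 Tdp1-/- cells stably complemented with human TDP1 were seeded at 400 cells/well in medium containing 20 nM camptothecin, exposed to pin-transferred compounds, and grown at 37 °C for at least 48 hr. Viability was read as ATP luminescence.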
IL-1B inflam inh: qHTS for Inhibitors of Inflammasome Signaling: IL-1-beta AlphaLISA Primary Screen; THP-1 LPS/ATP IL-1B secretion, AlphaLISA, 16 h; stronger effect = lower value; activity change, % at 57.5 µM; actives 4.7% (n = 360,000); AID 743279, 2014; in the data active = activity change below about -50%; inconclusive = mostly about -30% to -49%
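THP-1 cells pretreated 1 hr with compounds (up to 57.5 uM final), then stimulated with LPS (250 ng/mL final) plus ATP (1.25 mM final); secreted IL-1B measured by AlphaLISA after 16 hr, decreased signal indicating inhibition.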
HT1080 IDH1KD tx: qHTS for induction of synthetic lethality in tumor cells producing 2HG: qHTS for the HT-1080-IDH1KD cell line; actives 2% (n = 360,000); Potency, µM (titrated, usually from 46.1 µM), inactives show top-dose activity, negative = toxicity, hits mostly cytotoxic; HT-1080 IDH1 knockdown viability, ATP luminescence, 48 h;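 note: potency is the fitted concentration of half-maximal effect; 0% = DMSO wells and -100% = cell-free medium wells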
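CellTiter-Glo luminescence after 48 h compound exposure at 37 degrees C of IDH1-knockdown HT-1080 cells in 5% FBS RPMI. %Activity scaled between DMSO wells and cell-free media wells, with curves fitted and assigned curve classes.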
HT1080NT lethal: qHTS for induction of synthetic lethality in tumor cells producing 2HG: qHTS for the HT-1080-NT fibrosarcoma cell line | Potency, µM (series often up to 46.1 µM), for inactives: at the highest dose activity, negative = less viability, most hits filed as cytotoxic | HT-1080-NT fibrosarcoma viability, CellTiter-Glo ATP luminescence, 48 h | actives 1.6% (n = 360,000);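 note: NT is the 2HG producing partner of a matched IDH1 knockdown line; potency is the fitted concentration of half-maximal effect; 0% = DMSO-treated cells and -100% = media-only wells without cells; nearly all actives have a fitted effect of over 55% in size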
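HT-1080-NT; 750 cells/well; 5% FBS RPMI; 48 h compound, 37 degrees C; CellTiter-Glo luminescence; curve fitting and curve-class assignment.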
* hit, by the source's call; ? = inconclusive; . = not tested or not shown; [ ] = dose if it differs, or a comment. Unless noted, calls come from the whole dose curve; as a rule, active = well fitted curve in the direction sought with a large enough effect; inconclusive = small, poorly fitted or top-dose-only effect, or another doubt; inactive = no such curve, though single readings can be large; an effect the other way counts as inactive or inconclusive. Unless noted, % is set by controls: 0 for no effect and ±100 for the full control effect.

SMILES	uPA generation	DT40 TDP1 no CPT	DT40 TDP1 CPT	IL-1B inflam inh	HT1080 IDH1KD tx	HT1080NT lethal
O=C(O)CC(NC(=O)C(c1ccccc1)c1ccccc1)c1ccc(F)cc1 (stereo not drawn)	3.4%	14.2%	-0.7%	34.3	-3.5%	0.6%
C[C@@H]1CC[C@]2(C(=O)O)CC[C@]3(C)C(=CCC4[C@]56CC[C@@](O)(OC5)C(C)(C)C6CC[C@]43C)C2[C@H]1C (stereo partly drawn)	-18.0%	18.4µM*	13µM*	37.8	?	?
Cc1cccc(OC(=O)c2cc(-c3ccc4c(c3)OCCO4)on2)c1	.	-16.0%	-14.9%	.	.	.
CC(C)Nc1ncnc2c1cnn2-c1ccc(Cl)cc1	12.6µM*	?	?	-58.5*	-6.6%	0.9%
C=CCn1c(Cc2csc(N)n2)nnc1SCC(=O)Nc1ccccc1C(F)(F)F	-23.4%	-28.7%	-12.3%	-2.1	2.7%	-1.2%
C[C@H](CO)N1C[C@H](C)[C@@H](CN(C)Cc2ccc(Cl)c(Cl)c2)OCc2cnnn2CCCC1=O	.	?	?	19.7	-0.8%	-5.3%
O=c1c2oc3nc4c(cc3c2ncn1CCCc1ccccc1)CCCC4	-6.7%	?	?	-53.1*	-2.8%	-14.2%
O=C(Oc1ccccc1Cl)c1ccccc1	-0.3%	1.0%	-21.4%	3.6	-13.4%	1.0%
CC(C)NC(=O)C1CCC(Cn2c(=O)c3sccc3n(CC(=O)N3CCCC3)c2=O)CC1 (stereo not drawn)	.	4.7%	-2.5%	.	.	.
CC(=O)O[C@@]12CO[C@@H]1C[C@H](O)[C@@]1(C)C(=O)[C@H](O)C3=C(C)[C@@H](OC(=O)[C@H](O)[C@@H](NC(=O)OC(C)(C)C)c4ccccc4)C[C@@](O)([C@@H](OC(=O)c4ccccc4)[C@H]21)C3(C)C	.	0.0012µM*	0.0011µM*	.	.	.
c1ccc2c(Nc3ccc4c(c3)OCCO4)c3c(nc2c1)CCC3	-25.1%	14.6µM*	23.1µM*	12.6	-22.4%	-25.4%
CC(=O)c1sc(NCCOc2ccc(C)cc2)nc1C	5.3%	14.6µM*	?	35.6	-2.2%	4.1%
N=c1oc2ccc(Br)cc2cc1C(=O)NCc1ccc(F)cc1	6.7%	8.2µM*	?	-21.2	0.3%	-0.1%
CN(C)CCCNc1oc(/C=C/c2ccccc2)nc1C#N	-2.1%	1.2%	2.5%	-21.8	6.6%	24.1%
CN(Cc1ccon1)C(=O)c1cnn(-c2ncc3c(n2)-c2ccccc2CCC3)c1C1CC1	.	?	-2.1%[9.04 µM]	.	.	.
O=C(N/N=C/c1ccccn1)c1cc([N+](=O)[O-])cc([N+](=O)[O-])c1	-9.2%	20.6µM*	?	99.9	-9.4%	-11.0%
COc1ccc(Cn2c(=O)[nH]c3cc(C(=O)N4CCN(c5ccccn5)CC4)ccc3c2=O)cc1	0.3%	23.1µM*	14.6µM*	-15.9	3.6%	1.7%
Cc1ccsc1C(=O)Nc1ccc(O)c(-c2nc3ccccc3s2)c1	3.6%	-21.1%	?	2.4	-0.6%	-16.5%
Cc1cc2c3c(c1)C1(C(=O)N3C(C)(C)CC2C)C(C#N)=C(N)OC2=C1C(=O)CC(C)(C)C2 (stereo not drawn)	-1.4%	?	-24.0%	-16.4	-9.3%	-6.0%
CCCN(Cc1nc2cc(Cl)ccc2c(=O)[nH]1)C(=O)c1ccc(S(=O)(=O)N2CCCC2)cc1	12.3%	20.6µM*	?	-20.3	-2.6%	-16.3%
CCOC(=O)c1ccc(NC(=O)c2ccccc2N(C)S(=O)(=O)c2ccccc2)cc1	-2.1%	?	18.4µM*	-15.5	-28.8%	-8.7%
Cc1cccc(-c2nc(NCCCN3CCOCC3)c3ccccc3n2)c1	-4.8%	?	18.4µM*	-29.1	?	?
COc1ccccc1N1CCN(C(=O)c2cc3c(=O)oc4ccc(C)cc4c3s2)CC1	.	6.0%	10.0%	.	.	.
